Measurements: PubChem BioAssay (Tox21)
Inconclusive results are not listed. The source made the active and inactive calls. Unless noted, calls follow the shape of the full dose curve.

Tests used:
[1] = Nuclear factor erythroid 2-related factor 2/antioxidant responsive element (Nrf2/ARE) small molecule agonists: qHTS cell viability counter screen in human keratinocytes (AID 1919968; active = well fitted curve in the direction sought with a large enough effect in the repeat runs; an effect the other way counts as inactive or inconclusive; also: nearly all actives have a fitted effect of over 55% in size)
Summary of the method: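 In human HaCaT keratinocytes stably expressing an ARE-driven luciferase, compound exposure lasted 23 h at 37 C under 5% CO2. Viable cells are quantified with a protease-based fluorogenic reagent (CellTiter-Fluor) read 1 h after addition.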

[2] = Nuclear factor erythroid 2-related factor 2/antioxidant responsive element (Nrf2/ARE) small molecule agonists: luciferase reporter gene qHTS assay in human keratinocytes (AID 1919969); also: nearly all actives have a fitted effect of over 35% in size
[3] = target: Gonadotropin-releasing hormone receptor (Homo sapiens) (UniProt P30968); test: Human gonadotropin-releasing hormone receptor (GnRHR) small molecule agonists, calcium flux assay in GnRHR-HEK293 cells (AID 1920063); also: nearly all actives have a fitted effect of over 35% in size
Summary of the method: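 Intracellular calcium rise is the read-out: engineered human GnRHR HEK293 cells, dye-loaded, are exposed to DMSO-dissolved compounds and fluorescence at Ex/Em 480/540 is tracked for 3 min.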

[4] = target: KiSS-1 receptor (Homo sapiens) (UniProt Q969F8); test: Human kisspeptin (KISS1R) small molecule agonists, calcium flux assay in KISS1R-HEK293 cells (AID 1920064; active = well fitted curve in the direction sought with a large enough effect in the repeat runs; an effect the other way counts as inactive or inconclusive)
Summary of the method: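 Concentration-response testing used 15 concentrations in triplicate on human KISS1R-expressing HEK293 cells. Calcium-dependent fluorescence (Ex/Em 480/540) was followed kinetically for 3 min after compound transfer.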

[5] = G protein-coupled receptor (GPCR) small molecule agonists, calcium flux assay: HEK293 wild type cell line counter screen (AID 1920065)
Summary of the method: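 Fluorescence intensity signals activation. After overnight (18 h) culture and a 1 h calcium dye load at 37 C, compounds are added by pin tool and the plate read at 480/540 nm for 3 min in 1 s steps.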

[6] = p53 small molecule agonists, cell-based qHTS assay with human liver microsomes (AID 1963577);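 also: p53 response element beta-lactamase reporter cells with liver microsomes plus NADPH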
Summary of the method: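 With metabolic activation: human liver microsomes (0.5 mg/mL final) plus NADPH (0.5 mg/mL final) added alongside compounds to p53RE-bla cells; 16 h 37 C exposure; beta-lactamase read by LiveBLAzer fluorescence.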

[7] = p53 small molecule agonists, cell-based qHTS assay with rat liver microsomes (AID 1963578)
Summary of the method: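 Metabolic activation by rat liver microsomes and NADPH, each 0.5 mg/mL final, added right after compounds to p53RE-bla reporter cells (4,000/well, plated 5 h earlier). 16 h at 37 C, then LiveBLAzer substrate for 2 h at room temperature in the dark; fluorescence read-out.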

[8] = p53 small molecule agonists, cell-based qHTS assay with human liver microsomes: qHTS cell viability counter screen (AID 1963579); also: nearly all actives have a fitted effect of over 45% in size
Summary of the method: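 Metabolic activation used human liver microsomes and NADPH, both 0.5 mg/mL final, over 16 hours at 37 C on p53RE-bla cells (4,000/well). Cytotoxicity measured by CellTiter-Glo luminescence, 30 min at room temperature.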

[9] = p53 small molecule agonists, cell-based qHTS assay with rat liver microsomes: qHTS cell viability counter screen (AID 1963580); also: nearly all actives have a fitted effect of over 45% in size
Summary of the method: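 After the beta-lactamase ratio was read, CellTiter-Glo was added to the same wells and luminescence measured at 30 min; cells had been treated 16 h at 37 C with compounds, rat liver microsomes and NADPH (0.5 mg/mL final each).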

[10] = p53 small molecule agonists, cell-based qHTS assay: qHTS cell viability counter screen (AID 1963581); also: nearly all actives have a fitted effect of over 45% in size
Summary of the method: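 Luminescence from CellTiter-Glo, reflecting ATP content, serves as the cytotoxicity measure; it is taken after the 2 h reporter substrate step in HCT-116 p53RE-bla cells dosed for 16 h at 37 C.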

[11] = p53 small molecule agonists, cell-based qHTS assay (AID 1963582; active = well fitted activation curve with a large enough effect in the signal ratio in the repeat runs, not every such curve was filed as active; the % refers to the signal ratio)
Summary of the method: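 After plating, p53RE-bla cells sat 5 h in the incubator; compounds or DMSO vehicle were pinned in; a 16 h incubation at 37 C followed; FRET substrate was added and, 2 h later at RT, fluorescence was measured.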

[12] = target: 5-hydroxytryptamine receptor 2A (Homo sapiens) (UniProt P28223); test: 5-hydroxytryptamine receptor 2A (HTR2A) small molecule antagonists, cell-based qHTS assay (AID 1963586); also: nearly all actives have a fitted effect of over 45% in size
Summary of the method: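 CHO cells stably expressing human HTR2A were plated for 18 h at 37 C, then loaded with calcium dye for 1 h. Compounds were preincubated 5 min at room temperature before DOI (4 nM solution) was added. Kinetic fluorescence was read for 3 min.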

[13] = target: 5-hydroxytryptamine receptor 2A (Homo sapiens) (UniProt P28223); test: 5-hydroxytryptamine receptor 2A (HTR2A) small molecule agonists, cell-based qHTS assay (AID 1963587); also: nearly all actives have a fitted effect of over 30% in size
Summary of the method: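 CHO cells stably expressing human HTR2A, plated 18 h, loaded with calcium dye 1 h at 37 C. Agonist mode: compounds added and intracellular calcium fluorescence recorded kinetically for 2 min at 1 sec intervals.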

[14] = target: Muscarinic acetylcholine receptor M1 (Homo sapiens) (UniProt P11229); test: Cholinergic receptor muscarinic 1 (CHRM1) small molecule antagonists, cell-based qHTS assay (AID 1963588); also: nearly all actives have a fitted effect of over 40% in size
Summary of the method: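 Compounds were tested at 15 concentrations in three independent runs. Dye-loaded CHRM1-CHO cells were exposed 5 min at room temperature before stimulation by acetylcholine added at 50nM. Intracellular calcium was read kinetically on FDSS for 3 min.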

[15] = target: Muscarinic acetylcholine receptor M1 (Homo sapiens) (UniProt P11229); test: Cholinergic receptor muscarinic 1 (CHRM1) small molecule agonists, cell-based qHTS assay (AID 1963589); also: nearly all actives have a fitted effect of over 35% in size
Summary of the method: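 Fluorescent calcium dye reports M1 activation in stably transfected CHO cells. Compounds, 15 concentrations, added after 1 h dye loading at 37 C; kinetic reading at 1 sec intervals.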

[16] = cAMP Responsive Elements (CRE) small molecule agonists, cell-based qHTS assay (AID 1963590)
Summary of the method: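 Compound exposure lasted 3 h at 37 C/5% CO2 in CRE-bla HEK 293T cells grown in assay medium with 10% dialyzed FBS and 25 mM HEPES. Reporter signal came from LiveBLAzer B/G FRET substrate, 2 h, room temperature.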

[17] = cAMP Responsive Elements (CRE) small molecule antagonists, cell-based qHTS assay (AID 1963591; active = well fitted inhibition curve with a large enough effect in the signal ratio in the repeat runs, not every such curve was filed as active; the % refers to the signal ratio)
Summary of the method: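 Stimulation used NKH477 at a final 0.25 uM for 3 h in compound-treated CRE-bla HEK293T cells, seeded 18 h beforehand. Reporter activity was measured with LiveBLAzer B/G FRET substrate after 2 h at room temperature.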

[18] = target: Beta-2 adrenergic receptor (Homo sapiens) (UniProt P07550); test: Adrenergic beta2 receptor (ADRB2) small molecule antagonists, cell-based qHTS assay (AID 1963592); also: series mostly up to about 92 µM; nearly all actives have a fitted effect of over 50% in size
Summary of the method: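 Assay format: CHO-ADRB2 cells, 18-20hr seeding at 37C/5% CO2, then compound plus 1nM isoproterenol agonist mix for 0.5hr RT. Homogeneous time-resolved fluorescence cAMP detection after 1hr, expressed as 665/615 nm ratio.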

[19] = target: D(2) dopamine receptor (Homo sapiens) (UniProt P14416); test: Dopamine D2 receptor (DRD2) small molecule agonists, cell-based qHTS assay (AID 1963594); also: nearly all actives have a fitted effect of over 35% in size
Summary of the method: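 HEK293 cells stably expressing human DRD2, pre-treated with PDE inhibitor Ro20-1724 (0.1 mM final) and compound 10 min at room temperature, then stimulated with NKH477 (200nM […]) for 30 min. cAMP read by HTRF (665/620 nm).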

[20] = target: D(2) dopamine receptor (Homo sapiens) (UniProt P14416); test: Dopamine D2 receptor (DRD2) small molecule antagonists, cell-based qHTS assay (AID 1963595; active = well fitted inhibition curve with a large enough effect in the signal ratio in the repeat runs, with a control signal flat; the % refers to the signal ratio)
Summary of the method: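 Antagonist mode in DRD2-HEK293 cells: after compound addition with 0.1 mM Ro20-1724, cells received quinpirole (12 nM) and NKH477 (200 nM) for 30 min at room temperature; HTRF cAMP read after 1 h detection.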

Measured: Potency

Chain of Muscarinic acetylcholine receptor M1 (Homo sapiens) (P11229 whole entry, looked up): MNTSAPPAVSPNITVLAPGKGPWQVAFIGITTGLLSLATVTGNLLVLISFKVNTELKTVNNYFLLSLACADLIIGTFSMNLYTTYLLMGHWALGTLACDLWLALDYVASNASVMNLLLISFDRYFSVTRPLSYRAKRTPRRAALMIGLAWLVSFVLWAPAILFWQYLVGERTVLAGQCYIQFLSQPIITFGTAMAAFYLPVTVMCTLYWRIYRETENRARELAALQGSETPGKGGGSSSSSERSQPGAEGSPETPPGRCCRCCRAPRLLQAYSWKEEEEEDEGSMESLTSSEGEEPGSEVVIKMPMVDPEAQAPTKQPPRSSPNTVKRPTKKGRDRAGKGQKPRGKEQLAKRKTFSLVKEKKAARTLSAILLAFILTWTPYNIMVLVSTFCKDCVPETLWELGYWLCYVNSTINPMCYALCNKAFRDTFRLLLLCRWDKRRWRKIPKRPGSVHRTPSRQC
Chain of Gonadotropin-releasing hormone receptor (Homo sapiens) (P30968 whole entry, looked up): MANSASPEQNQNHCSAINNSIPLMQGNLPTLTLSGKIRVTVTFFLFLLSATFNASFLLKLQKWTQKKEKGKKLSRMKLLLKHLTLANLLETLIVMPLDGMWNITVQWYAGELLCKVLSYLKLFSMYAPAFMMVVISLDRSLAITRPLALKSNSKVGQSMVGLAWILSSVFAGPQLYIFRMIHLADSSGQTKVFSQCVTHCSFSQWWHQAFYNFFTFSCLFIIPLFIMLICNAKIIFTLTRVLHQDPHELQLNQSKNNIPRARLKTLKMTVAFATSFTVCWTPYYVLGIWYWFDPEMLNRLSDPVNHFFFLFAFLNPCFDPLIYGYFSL
Chain of D(2) dopamine receptor (Homo sapiens) (P14416 whole entry, looked up): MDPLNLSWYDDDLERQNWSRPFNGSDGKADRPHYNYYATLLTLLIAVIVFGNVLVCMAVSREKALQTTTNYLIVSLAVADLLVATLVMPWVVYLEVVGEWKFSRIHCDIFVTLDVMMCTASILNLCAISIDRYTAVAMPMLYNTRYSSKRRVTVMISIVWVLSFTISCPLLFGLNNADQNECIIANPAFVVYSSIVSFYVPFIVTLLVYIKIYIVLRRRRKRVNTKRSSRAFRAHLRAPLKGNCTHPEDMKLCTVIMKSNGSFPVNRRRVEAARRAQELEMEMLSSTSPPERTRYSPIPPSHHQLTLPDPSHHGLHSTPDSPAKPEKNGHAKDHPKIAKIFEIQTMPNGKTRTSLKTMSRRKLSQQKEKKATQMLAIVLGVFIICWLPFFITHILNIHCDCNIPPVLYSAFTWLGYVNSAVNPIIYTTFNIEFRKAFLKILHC
Chain of 5-hydroxytryptamine receptor 2A (Homo sapiens) (P28223 whole entry, looked up): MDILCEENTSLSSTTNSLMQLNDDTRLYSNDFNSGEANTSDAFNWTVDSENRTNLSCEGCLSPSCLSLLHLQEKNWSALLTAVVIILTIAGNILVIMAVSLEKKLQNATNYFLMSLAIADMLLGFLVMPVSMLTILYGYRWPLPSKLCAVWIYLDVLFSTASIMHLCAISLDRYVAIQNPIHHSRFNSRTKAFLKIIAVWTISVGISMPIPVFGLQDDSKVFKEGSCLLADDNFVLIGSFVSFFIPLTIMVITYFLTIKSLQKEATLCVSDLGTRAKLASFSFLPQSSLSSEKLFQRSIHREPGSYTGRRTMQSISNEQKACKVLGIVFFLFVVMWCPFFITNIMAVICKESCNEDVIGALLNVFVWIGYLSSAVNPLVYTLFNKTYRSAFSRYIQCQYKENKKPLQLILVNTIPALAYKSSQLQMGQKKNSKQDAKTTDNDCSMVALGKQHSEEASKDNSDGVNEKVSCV
Chain of KiSS-1 receptor (Homo sapiens) (Q969F8 whole entry, looked up): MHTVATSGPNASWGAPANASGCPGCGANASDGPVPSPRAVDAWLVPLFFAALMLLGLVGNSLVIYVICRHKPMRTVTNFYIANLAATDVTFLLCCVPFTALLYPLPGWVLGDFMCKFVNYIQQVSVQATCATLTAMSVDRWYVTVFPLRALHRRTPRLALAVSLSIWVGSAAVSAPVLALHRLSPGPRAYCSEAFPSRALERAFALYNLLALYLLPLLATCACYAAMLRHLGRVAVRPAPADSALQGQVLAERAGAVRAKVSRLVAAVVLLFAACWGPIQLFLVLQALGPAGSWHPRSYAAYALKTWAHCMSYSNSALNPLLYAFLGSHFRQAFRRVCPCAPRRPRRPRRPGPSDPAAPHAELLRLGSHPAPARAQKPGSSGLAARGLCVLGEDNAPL
Chain of Beta-2 adrenergic receptor (Homo sapiens) (P07550 whole entry, looked up): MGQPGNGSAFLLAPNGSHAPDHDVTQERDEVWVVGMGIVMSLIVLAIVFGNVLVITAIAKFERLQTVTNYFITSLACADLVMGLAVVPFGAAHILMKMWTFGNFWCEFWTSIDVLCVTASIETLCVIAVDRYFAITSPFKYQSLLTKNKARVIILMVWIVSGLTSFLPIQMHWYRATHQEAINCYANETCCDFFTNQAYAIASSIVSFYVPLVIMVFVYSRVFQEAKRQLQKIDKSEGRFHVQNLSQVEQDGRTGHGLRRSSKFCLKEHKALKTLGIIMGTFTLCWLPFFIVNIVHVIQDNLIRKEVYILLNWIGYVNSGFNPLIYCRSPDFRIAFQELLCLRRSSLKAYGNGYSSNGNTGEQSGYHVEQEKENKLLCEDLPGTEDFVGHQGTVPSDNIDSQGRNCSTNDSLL

NS(=O)(=O)c1cc2c(cc1Cl)NC=NS2(=O)=O
inactive: [1] | [2] | [3] | [4] | [5] | [6] | [7] | [8] | [9] | [10] | [11] | [12] | [13] | [14] | [15] | [16] | [17] | [18] | [19] | [20]

C1N2CN3CN1CN(C2)C3
inactive: [1] | [2] | [3] | [4] | [5] | [6] | [7] | [8] | [9] | [10] | [11] | [12] | [13] | [14] | [15] | [16] | [17] | [18] | [19] | [20]

CC(C)=CCC/C(C)=C/C=O
inactive: [1] | [2] | [3] | [4] | [5] | [6] | [7] | [8] | [9] | [10] | [11] | [12] | [13] | [14] | [15] | [16] | [17] | [18] | [19] | [20]

COc1ccccc1[N+](=O)[O-]
inactive: [1] | [2] | [3] | [4] | [5] | [6] | [7] | [8] | [9] | [10] | [11] | [12] | [13] | [14] | [15] | [16] | [17] | [18] | [19] | [20]

O=[N+]([O-])C(CO)(CO)CO
inactive: [1] | [2] | [3] | [4] | [5] | [6] | [7] | [8] | [9] | [10] | [11] | [12] | [13] | [14] | [15] | [16] | [17] | [18] | [19]

COc1ccc([C@@H]2CC(=O)c3c(O)cc(O[C@@H]4O[C@H](CO[C@@H]5O[C@@H](C)[C@H](O)[C@@H](O)[C@H]5O)[C@@H](O)[C@H](O)[C@H]4O)cc3O2)cc1OC
inactive: [1] | [2] | [3] | [4] | [5] | [6] | [7] | [8] | [9] | [10] | [11] | [12] | [13] | [14] | [15] | [16] | [17] | [18]

COc1cc(C=O)ccc1O
inactive: [1] | [2] | [3] | [4] | [5] | [6] | [7] | [8] | [9] | [10] | [11] | [12] | [13] | [14] | [15] | [16] | [17] | [18] | [19] | [20]

O=C(O)CCCCCCCC(=O)O
inactive: [1] | [2] | [3] | [4] | [5] | [6] | [7] | [8] | [9] | [10] | [11] | [12] | [13] | [14] | [15] | [16] | [17] | [18] | [19] | [20]

Cc1ccccc1Cl
inactive: [1] | [2] | [3] | [4] | [5] | [6] | [7] | [8] | [9] | [10] | [11] | [12] | [13] | [14] | [15] | [16] | [17] | [18] | [19] | [20]

O=C1C(N(CO)C(=O)NCO)N(CO)C(=O)N1CO (stereo unspecified)
inactive: [1] | [2] | [3] | [4] | [5] | [6] | [7] | [8] | [9] | [10] | [11] | [12] | [13] | [14] | [15] | [16] | [17] | [18] | [19] | [20]

C=CCOC(=O)C(=C)C
inactive: [1] | [2] | [3] | [4] | [5] | [6] | [7] | [8] | [9] | [10] | [11] | [12] | [13] | [14] | [15] | [16] | [17] | [18] | [19] | [20]

Clc1ccc(Sc2cc(Cl)c(Cl)cc2Cl)cc1
inactive: [1] | [2] | [3] | [4] | [5] | [6] | [7] | [8] | [9] | [10] | [11] | [12] | [13] | [14] | [15] | [16] | [17] | [18] | [19] | [20]

CCc1ccc(O)cc1
inactive: [1] | [2] | [3] | [4] | [5] | [6] | [7] | [8] | [9] | [10] | [11] | [12] | [13] | [14] | [15] | [16] | [17] | [18] | [19] | [20]

O=[N+]([O-])c1ccccc1C(F)(F)F
inactive: [1] | [2] | [3] | [4] | [5] | [6] | [7] | [8] | [9] | [10] | [11] | [12] | [13] | [14] | [15] | [16] | [17] | [18] | [19] | [20]

OCc1cccc(Oc2ccccc2)c1
inactive: [1] | [2] | [3] | [4] | [5] | [6] | [7] | [8] | [9] | [10] | [11] | [12] | [13] | [14] | [15] | [16] | [17] | [18] | [19]
